CRFR2-BP ag: agonists of human CRF-binding protein/CRF-R2 receptor complex | AID 588473 | HEK293 CRF-R2/CRF-BP, calcium dye fluorescence (FLIPR); percent of saturating CRF peptide response | 0.46% of 350,000 active | activation, % at 13.2 µM;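 active = activation of at least 50%, plus an integration ratio under a set limit after plate pattern correction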;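 note: plate controls were neutral control wells without compound for no effect and CRF at EC100 for full effect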
RTF Ca sens act: increases calcium sensitivity of human cardiac regulated thin filaments; P19429+P45379; IANBD-labeled TnC RTF fluorescence at EC20 calcium; 0% EC20 calcium, 100% full calcium; activation, % at 7.2 µM; 0.24% of 340,000 active;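 active = activation above the mean over all tested compounds plus 3 SD, cut at about 30% in these data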;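 note: rise in fluorescence read as greater calcium sensitivity of cardiac thin filaments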
Cardiac RTF inh: cardiac RTF calcium desensitization. P19429+P45379. IANBD-labeled cardiac RTF, Ca2+ fluorescence. inhibition, % at 7.15 µM. 0.12% of 340,000 active. AID 493244;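 active = inhibition above the mean inhibition of all tested compounds plus 3 SD, cut at about 17% in these data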;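 note: assay run at fixed EC70 calcium of 1.6 mM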
Myeloid diff MLP: myeloid differentiation induction | 1% of 360,000 active | calls only at 10 µM | ER-HoxA9 myeloid progenitors, lysozyme-GFP differentiation, flow cytometry | AID 624256;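 active = normalized GFP-positive differentiation at or above the plate's own cutoff, the solvent-only control mean plus 3 SD; inconclusive = no clear call, values can overlap the other calls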;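 note: cells exposed to compound for four days before flow analysis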
CRFBP-R2 block: blocks CRF-induced signaling of the CRF-BP/CRF-R2 complex; HEK293 CRF-R2/CRF-BP, CRF-induced calcium fluorescence; inhibition, % at 11.8 µM; 0.59% of 350,000 active;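 active = inhibition of the ligand-induced calcium signal above about 50% at the single tested concentration, limit read from the data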
* marks the source's active call; other numbers are inactive results; i = inactive; ? = inconclusive; . = not tested or not shown; + = active, no number. Compounds with a hit are over-represented: about 2.2% of the library has one in this group of screens.

SMILES | CRFR2-BP ag | RTF Ca sens act | Cardiac RTF inh | Myeloid diff MLP | CRFBP-R2 block
COc1ccc(CN2CCNC(=O)C2CC(=O)NCCCC2CCCC2)c(C)c1C (stereo not drawn) | 1 | 3 | 1 | i | -13
CCOC(=O)CNC(=O)N1CCCC(C(=O)c2ccc3c(c2)OCO3)C1 (stereo not drawn) | -2 | -4 | -1 | + | 13
O=C(c1ccc(N2CCCC2)c([N+](=O)[O-])c1)N1CCc2ccccc2C1 | 0 | -17 | -12 | i | -3
CCOc1ccc(N(CC(=O)NCC2CCCO2)C(=O)CCC(=O)Nc2nccs2)cc1 (stereo not drawn) | 2 | -2 | -7 | i | 52*
CC1CC(NC(=O)C2(C)CC2(Cl)Cl)CC(C)(C)C1 (stereo not drawn) | -3 | -2 | -22 | i | 8
CC1Nc2ccccc2C(=O)N1NS(=O)(=O)c1ccccc1 (stereo not drawn) | 0 | 5 | 4 | i | -28
CCN(CC)CCNC(=O)C12CC3CC(C)(CC(C)(C3)C1)C2 | -2 | 7 | -1 | i | -1
O=C(NNS(=O)(=O)c1ccc2ccccc2c1)NC1CCCCC1 | -3 | 4 | 8 | i | -8
CCC1S/C(=C(\C#N)C(N)=O)N(c2ccc(F)cc2)C1=O (stereo not drawn) | -1 | -1 | -5 | i | 6
O=C(CSc1nc2ccccc2c(=O)n1-c1ccc(F)cc1)Nc1ccc2c(c1)CCC2 | 2 | 8 | -29 | i | -12
O=C(NCCN1CCN(Cc2ccccc2Cl)CC1)Nc1ccccc1 | -4 | 11 | -6 | i | -2
S=C(NC1CCCC1)N1CCN(c2ccc(Cl)cc2)CC1 | 0 | -2 | -15 | i | -7
COc1cccc2c1C(=O)c1c(O)c3c(c(O)c1C2=O)CC(O)(C(C)=O)CC3OC1CC(O)C(O)C(C)O1 (stereo not drawn) | 96* | 223* | -300 | . | -103
CC1(C(=O)NS(=O)(=O)c2ccc3ccccc3c2)CCN1C(=O)Cc1ccc(-c2ccccc2)cc1 (stereo not drawn) | . | . | . | i | .
Nc1cn(C2OC(CO)C(O)C2O)c(=O)[nH]c1=O (stereo not drawn) | -1 | 2 | -4 | i | -6
COc1ccc(CN=C2NN=C(c3ccc(Cl)cc3)CS2)cc1 | -2 | -1 | 0 | i | 14
COCCCNC(=O)CCN1N=C(c2ccccc2)CCC1=O | 3 | -3 | -7 | i | -14
CC(=O)Nc1cc2c3c(cccc3c1)-c1ccccc1-2 | -2 | -2 | -2 | + | -20
O=c1[nH]c2ccccc2nc1/C=C/c1ccc(F)cc1 | 35 | 17 | -21 | + | -112
Cc1nc2nc(SCC(=O)c3cccc([N+](=O)[O-])c3)[nH]c2cc1Br | -1 | 2 | 2 | i | 67*
CN1OC[C@@H]2CN(C(=O)Nc3ccccc3)[C@H](c3ccc(N4CCCCC4)cc3)C[C@@H]21 | . | . | . | i | .
Cc1ccc(OC2=NS(=O)(=O)c3ccccc32)cc1 | 0 | 4 | -9 | + | 3
CC(=NNC(=O)CSCC(=O)NN=C(C)c1ccccc1)c1ccccc1 | 1 | -6 | 5 | i | -15
Cc1ccccc1C(=O)N1CCC(C(=O)OCc2ccccc2Cl)CC1 | -2 | -1 | 0 | i | -8
O=C(Nc1ccc(N2CCOCC2)cc1)c1cccc2c(Br)cccc12 | 0 | 2 | 1 | i | -6
SMILES | CRFR2-BP ag | RTF Ca sens act | Cardiac RTF inh | Myeloid diff MLP | CRFBP-R2 block
O=C1c2ccccc2C(=O)N1c1ccc(S(=O)(=O)N2CCCCC2)cc1 | 0 | -2 | -1 | i | -12
O=C(N/N=C/c1cccc(O)c1)N/N=C/c1cccc(O)c1 | 8 | 10 | -4 | + | -8
COc1cc(NC(=S)N2CCN(C/C=C/c3ccccc3)CC2)cc(OC)c1 | -4 | 0 | 6 | + | 4
O=[N+]([O-])c1cccc(COc2ccc(CN3CCOCC3)cc2)c1 | -2 | -2 | -4 | i | 82*
CCCNC(=O)c1ccc(CN2CCc3ccccc3C2)cc1 | -4 | 0 | -1 | i | 85*
Cc1ccc(/C=C2\Oc3c(ccc(O)c3CN3CCN(CCO)CC3)C2=O)cc1 | 86* | 32* | -38 | i | -16
CN(C)c1nc(N(C)C)c2cnn(C)c2n1 | 0 | -2 | 7 | i | 13
CCCCCCCCCCCC(=O)NC(Cc1ccc(OC)c([N+](=O)[O-])c1)C(=O)O (stereo not drawn) | 2 | 3 | 2 | i | 55*
CN(Cc1ccccc1)S(=O)(=O)c1cccc(C(=O)O)c1 | 0 | 0 | -20 | i | 8
O=[N+]([O-])c1ccc(N/N=C/c2cn(Cc3ccc(F)cc3)c3ccccc23)nc1 | 0 | 6 | -18 | + | -48
Cc1nc2ccccc2n1CC(O)Cn1c2ccccc2c2ccccc21 (stereo not drawn) | 1 | -6 | -8 | + | -5
CCOC(=O)C1(CCc2ccccc2)CCN(C(=O)C2CCOCC2)CC1 | 0 | -7 | 2 | i | -13
Cc1ccccc1Sc1ccc(N)cn1 | 1 | . | . | + | -8
C/C(=N/NC(=O)CNC(=O)Cc1ccccc1)c1ccco1 | -1 | 39* | -4 | i | 10
Cc1[nH]c2ccccc2c1/C=C/C(=O)c1ccncc1 | 23 | 1 | -9 | + | -18
N#C/C(=C\c1ccc(N2CCOCC2)o1)C(=O)Nc1ccc(O)cc1 | 125* | . | . | + | -117
CCOc1cc(C(=O)Nc2cc(C(=O)OC)ccc2C)ccc1OCC(=O)N1CCOCC1 | 0 | -2 | 1 | i | -8
CC(C)C(N)c1csc(NC(=O)Nc2cccc(Cl)c2)n1 (stereo not drawn) | . | . | . | + | .
CCn1cc(/C=C/c2cc[n+](C)cc2)c2ccccc21 | 56* | 371* | -427 | ? | -24
CCOC(=O)c1c(-c2ccc(C)cc2)csc1NC(=O)/C(C#N)=C/c1ccc(O)c(OC)c1 | 195* | 49* | -33 | + | -190
Nc1ccc2c(c1)Cc1cc([N+](=O)[O-])ccc1-2 | 111* | -2 | 5 | i | -116
CCCCN(Cc1cc2cccc(C)c2[nH]c1=O)S(C)(=O)=O | 0 | 5 | 0 | i | -7
CCCc1c(C)nc(N2CCN(c3ccccc3OC)CC2)[nH]c1=O | 1 | 2 | 3 | i | 4
CCOC(=O)CSc1nc(C(C)(C)C)cc(C(F)(F)F)c1C#N | 0 | -3 | -23 | i | 9
